According to the supplement of paper PMC10849652:
Targets with a hit are over-represented here; the source holds about 7,900 in all. About 0.6% of all pairs of compound and target were hits. A number with no mark means an inactive call.

Columns and labels:
Assay in all cases: log2 fold change, soluble protein after heating vs DMSO (PISA); higher = thermal stabilisation; K562 cells, 10 uM, 30 min; active = over 0.2 and 3.5 SD of the protein, either way, in both replicates (recomputed)
erlotinib = compound: C#Cc1cccc(Nc2ncnc3cc(OCCOC)c(OCCOC)cc23)c1 [erlotinib]
In short: (§1)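 Values are thermal stability changes relative to control samples and are taken from duplicates. They are stated as log2 fold changes. Before quantification by TMTpro 16plex LC-MS/MS with equalised channel sums, K562 cells at 2×10^6 cells/mL were treated with 10 μM compound for 30 min, heated in aliquots for 3 min across 48°C-58°C, pooled, extracted in PBS with 0.5% NP-40 at 4°C, and centrifuged at 21,000xg for 90 min to give the soluble supernatant.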

[1] = compound: C/C(=N\NC(=O)C1=CC(=CC=C1)S(=O)(=O)N2CCOCC2)/C3=C(C=CC(=C3)Cl)O
In short: as §1

[2] = compound: C1=CC(=CC=C1C2=NC3=C(N2)C=C(C=C3)C(=O)N)OC4=CC=C(C=C4)Cl
In short: as §1

[3] = compound: C1=CC2=C(C=CC(=C2)/C=C\3/C(=O)NC(=NCC4=CC=CS4)S3)N=C1
In short: as §1

[4] = compound: C1=CC2=NC=CN=C2C=C1/C=C/3\C(=O)NC(=O)S3
In short: as §1

[5] = compound: C1=CC=C(C=C1)C2=NC(=C(N2)C3=CC=NC=C3)C4=CC(=C(C=C4)Cl)O
In short: as §1

[6] = compound: C1=CC=C2C(=C1)C3=NNC4=CC=CC(=C43)C2=O
In short: as §1

[7] = compound: C1CCN(C1)C(=O)NC2=CC=CC(=C2)NC3=NC=C(C(=N3)NCCC4=CN=CN4)Br
In short: as §1

[8] = compound: C1CN(CCC1(CC2=CC=C(C=C2)Cl)N)C3=NC=NC4=C3C=CN4
In short: as §1

IRAK-1-4 Inhibitor I = compound: C1COCCN1CCN2C3=CC=CC=C3N=C2NC(=O)C4=CC(=CC=C4)[N+](=O)[O-] [IRAK-1-4 Inhibitor I]
In short: as §1

ibrutinib = compound: C=CC(=O)N1CCC[C@@H](n2nc(-c3ccc(Oc4ccccc4)cc3)c3c(N)ncnc32)C1 [ibrutinib]
In short: as §1

[9] = compound: CC(=O)c1cnc2ccc(-c3cc(Cl)c(O)c(Cl)c3)nc2c1N[C@H]1CC[C@H](CN(C)C)CC1
In short: as §1

ralimetinib = compound: CC(C)(C)Cn1c(N)nc2ccc(-c3[nH]c(C(C)(C)C)nc3-c3ccc(F)cc3)nc21 [ralimetinib]
In short: as §1

[10] = compound: CC(C)C1=C2N=C(C=C(N2N=C1)NCC3=CC=CC=C3)NCCCCCCN
In short: as §1

[11] = compound: CC(C)C[C@@H](C=O)NC(=O)[C@H](CC(C)C)NC(=O)[C@H](CC(C)C)NC(=O)OCc1ccccc1
In short: as §1

pinometostat = compound: CC(C)N(C[C@H]1O[C@@H](n2cnc3c(N)ncnc32)[C@H](O)[C@@H]1O)[C@H]1C[C@@H](CCc2nc3cc(C(C)(C)C)ccc3[nH]2)C1 [pinometostat]
In short: as §1

[12] = compound: CC1=C(C(CC(=O)N1)C2=CC=C(C=C2)C(F)(F)F)C(=O)NC3=C(C=C4C(=C3)C=NN4)F
In short: as §1

[13] = compound: CC1=C(C2=C(C=C1)C(=O)C3=CC=CC=C3N2CCCN)C
In short: as §1

[14] = compound: C1=CC(=C(C=C1Cl)C2=NC3=NC=CN=C3C(=N2)NC4=CC=NC=C4)F
In short: as §1

[15] = compound: CC(C)(O)CC(=O)NCCn1ccc2ncnc(Nc3ccc(Oc4cccc(C(F)(F)F)c4)c(Cl)c3)c21
In short: as §1

Sequence of UniProt Q86X27 (Q86X27 whole entry, looked up): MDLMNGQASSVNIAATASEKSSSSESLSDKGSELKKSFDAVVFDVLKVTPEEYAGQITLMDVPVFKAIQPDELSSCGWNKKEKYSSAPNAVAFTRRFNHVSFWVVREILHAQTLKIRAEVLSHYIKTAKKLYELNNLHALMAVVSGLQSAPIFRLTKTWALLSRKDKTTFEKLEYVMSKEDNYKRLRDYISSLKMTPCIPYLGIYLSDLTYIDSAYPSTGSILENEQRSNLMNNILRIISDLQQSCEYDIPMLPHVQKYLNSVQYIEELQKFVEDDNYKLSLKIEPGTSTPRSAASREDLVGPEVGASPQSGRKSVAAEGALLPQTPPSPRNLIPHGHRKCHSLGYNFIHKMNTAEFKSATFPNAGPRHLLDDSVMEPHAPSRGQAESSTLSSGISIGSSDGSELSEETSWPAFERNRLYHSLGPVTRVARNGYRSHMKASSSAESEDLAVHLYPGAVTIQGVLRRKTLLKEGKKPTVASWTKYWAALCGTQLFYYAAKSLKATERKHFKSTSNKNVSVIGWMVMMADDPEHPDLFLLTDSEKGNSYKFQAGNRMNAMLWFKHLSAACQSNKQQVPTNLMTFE
Sequence of UniProt O75582 (O75582 whole entry, looked up): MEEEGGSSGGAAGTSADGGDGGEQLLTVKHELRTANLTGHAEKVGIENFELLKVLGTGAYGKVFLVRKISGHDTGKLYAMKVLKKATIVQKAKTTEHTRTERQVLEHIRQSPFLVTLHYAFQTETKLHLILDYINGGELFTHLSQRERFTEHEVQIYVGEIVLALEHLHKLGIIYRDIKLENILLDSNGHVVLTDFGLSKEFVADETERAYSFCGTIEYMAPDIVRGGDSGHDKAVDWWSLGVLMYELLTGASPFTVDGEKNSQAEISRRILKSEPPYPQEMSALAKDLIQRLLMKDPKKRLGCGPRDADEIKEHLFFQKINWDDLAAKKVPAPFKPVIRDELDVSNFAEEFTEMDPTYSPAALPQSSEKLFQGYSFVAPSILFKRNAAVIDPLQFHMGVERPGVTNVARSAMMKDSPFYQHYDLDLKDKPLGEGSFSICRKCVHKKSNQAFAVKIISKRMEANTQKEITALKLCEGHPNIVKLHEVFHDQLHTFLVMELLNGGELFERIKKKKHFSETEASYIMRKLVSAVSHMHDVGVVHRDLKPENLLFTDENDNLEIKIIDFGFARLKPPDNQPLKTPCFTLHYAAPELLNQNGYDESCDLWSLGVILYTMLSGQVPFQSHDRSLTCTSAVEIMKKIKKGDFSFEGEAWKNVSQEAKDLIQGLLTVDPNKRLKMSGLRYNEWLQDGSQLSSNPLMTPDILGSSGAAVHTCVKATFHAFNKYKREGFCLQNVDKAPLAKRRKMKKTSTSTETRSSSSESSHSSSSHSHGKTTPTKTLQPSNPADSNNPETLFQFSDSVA
Sequence of UniProt A6NEQ0 (A6NEQ0 whole entry, looked up): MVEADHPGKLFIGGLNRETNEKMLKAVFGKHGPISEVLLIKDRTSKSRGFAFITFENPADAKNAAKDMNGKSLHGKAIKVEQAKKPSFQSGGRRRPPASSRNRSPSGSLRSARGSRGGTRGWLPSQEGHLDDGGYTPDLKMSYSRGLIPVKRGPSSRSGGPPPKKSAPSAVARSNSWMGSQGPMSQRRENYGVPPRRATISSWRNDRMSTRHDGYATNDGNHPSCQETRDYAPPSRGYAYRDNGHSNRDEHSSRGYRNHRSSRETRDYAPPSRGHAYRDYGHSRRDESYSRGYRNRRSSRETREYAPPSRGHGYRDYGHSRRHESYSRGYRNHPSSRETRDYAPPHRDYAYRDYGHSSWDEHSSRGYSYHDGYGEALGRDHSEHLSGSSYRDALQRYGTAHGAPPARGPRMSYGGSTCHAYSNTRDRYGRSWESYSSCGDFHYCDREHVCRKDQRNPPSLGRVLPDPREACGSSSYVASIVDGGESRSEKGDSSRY
Sequence of UniProt P60903 (P60903 whole entry, looked up): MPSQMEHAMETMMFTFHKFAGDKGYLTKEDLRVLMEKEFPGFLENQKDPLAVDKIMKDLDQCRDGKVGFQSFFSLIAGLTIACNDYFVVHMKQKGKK
Sequence of UniProt Q5T8P6 (Q5T8P6 whole entry, looked up): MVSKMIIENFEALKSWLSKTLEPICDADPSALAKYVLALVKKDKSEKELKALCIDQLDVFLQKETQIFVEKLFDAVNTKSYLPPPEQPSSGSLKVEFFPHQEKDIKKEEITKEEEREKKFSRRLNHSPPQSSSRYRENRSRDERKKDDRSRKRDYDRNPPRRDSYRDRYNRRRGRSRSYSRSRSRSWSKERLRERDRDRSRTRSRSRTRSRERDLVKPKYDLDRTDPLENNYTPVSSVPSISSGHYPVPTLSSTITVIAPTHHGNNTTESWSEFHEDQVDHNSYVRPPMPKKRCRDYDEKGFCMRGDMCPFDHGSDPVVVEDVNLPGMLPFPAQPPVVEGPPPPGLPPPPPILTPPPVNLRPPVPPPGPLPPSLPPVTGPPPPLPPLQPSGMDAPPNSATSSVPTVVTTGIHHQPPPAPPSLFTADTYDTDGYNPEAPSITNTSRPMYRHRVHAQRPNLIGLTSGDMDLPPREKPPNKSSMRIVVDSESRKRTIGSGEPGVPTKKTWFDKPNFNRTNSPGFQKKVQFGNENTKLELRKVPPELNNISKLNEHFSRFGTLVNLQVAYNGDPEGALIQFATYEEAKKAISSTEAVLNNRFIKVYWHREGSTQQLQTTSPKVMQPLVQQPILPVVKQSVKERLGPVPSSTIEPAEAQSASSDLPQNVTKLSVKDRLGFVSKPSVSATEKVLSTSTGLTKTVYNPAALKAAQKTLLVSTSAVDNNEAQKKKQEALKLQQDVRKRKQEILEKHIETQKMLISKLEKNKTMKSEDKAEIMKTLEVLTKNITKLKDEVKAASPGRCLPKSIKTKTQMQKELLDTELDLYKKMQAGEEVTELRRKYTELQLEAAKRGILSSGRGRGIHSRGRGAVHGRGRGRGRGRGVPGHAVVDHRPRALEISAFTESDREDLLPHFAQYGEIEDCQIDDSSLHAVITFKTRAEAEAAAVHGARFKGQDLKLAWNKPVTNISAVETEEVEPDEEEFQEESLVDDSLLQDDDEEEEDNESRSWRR
Sequence of UniProt O14796 (O14796 whole entry, looked up): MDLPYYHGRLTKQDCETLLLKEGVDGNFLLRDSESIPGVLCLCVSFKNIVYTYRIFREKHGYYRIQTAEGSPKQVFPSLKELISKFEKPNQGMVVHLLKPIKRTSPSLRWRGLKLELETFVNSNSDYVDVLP
Sequence of UniProt O95716 (O95716 whole entry, looked up): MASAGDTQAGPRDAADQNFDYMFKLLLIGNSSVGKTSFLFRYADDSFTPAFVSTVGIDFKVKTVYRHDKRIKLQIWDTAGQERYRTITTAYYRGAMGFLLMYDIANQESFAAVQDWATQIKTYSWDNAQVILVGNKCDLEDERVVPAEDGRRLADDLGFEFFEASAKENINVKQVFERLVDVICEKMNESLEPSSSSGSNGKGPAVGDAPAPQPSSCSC
Sequence of UniProt Q6R327 (Q6R327 whole entry, looked up): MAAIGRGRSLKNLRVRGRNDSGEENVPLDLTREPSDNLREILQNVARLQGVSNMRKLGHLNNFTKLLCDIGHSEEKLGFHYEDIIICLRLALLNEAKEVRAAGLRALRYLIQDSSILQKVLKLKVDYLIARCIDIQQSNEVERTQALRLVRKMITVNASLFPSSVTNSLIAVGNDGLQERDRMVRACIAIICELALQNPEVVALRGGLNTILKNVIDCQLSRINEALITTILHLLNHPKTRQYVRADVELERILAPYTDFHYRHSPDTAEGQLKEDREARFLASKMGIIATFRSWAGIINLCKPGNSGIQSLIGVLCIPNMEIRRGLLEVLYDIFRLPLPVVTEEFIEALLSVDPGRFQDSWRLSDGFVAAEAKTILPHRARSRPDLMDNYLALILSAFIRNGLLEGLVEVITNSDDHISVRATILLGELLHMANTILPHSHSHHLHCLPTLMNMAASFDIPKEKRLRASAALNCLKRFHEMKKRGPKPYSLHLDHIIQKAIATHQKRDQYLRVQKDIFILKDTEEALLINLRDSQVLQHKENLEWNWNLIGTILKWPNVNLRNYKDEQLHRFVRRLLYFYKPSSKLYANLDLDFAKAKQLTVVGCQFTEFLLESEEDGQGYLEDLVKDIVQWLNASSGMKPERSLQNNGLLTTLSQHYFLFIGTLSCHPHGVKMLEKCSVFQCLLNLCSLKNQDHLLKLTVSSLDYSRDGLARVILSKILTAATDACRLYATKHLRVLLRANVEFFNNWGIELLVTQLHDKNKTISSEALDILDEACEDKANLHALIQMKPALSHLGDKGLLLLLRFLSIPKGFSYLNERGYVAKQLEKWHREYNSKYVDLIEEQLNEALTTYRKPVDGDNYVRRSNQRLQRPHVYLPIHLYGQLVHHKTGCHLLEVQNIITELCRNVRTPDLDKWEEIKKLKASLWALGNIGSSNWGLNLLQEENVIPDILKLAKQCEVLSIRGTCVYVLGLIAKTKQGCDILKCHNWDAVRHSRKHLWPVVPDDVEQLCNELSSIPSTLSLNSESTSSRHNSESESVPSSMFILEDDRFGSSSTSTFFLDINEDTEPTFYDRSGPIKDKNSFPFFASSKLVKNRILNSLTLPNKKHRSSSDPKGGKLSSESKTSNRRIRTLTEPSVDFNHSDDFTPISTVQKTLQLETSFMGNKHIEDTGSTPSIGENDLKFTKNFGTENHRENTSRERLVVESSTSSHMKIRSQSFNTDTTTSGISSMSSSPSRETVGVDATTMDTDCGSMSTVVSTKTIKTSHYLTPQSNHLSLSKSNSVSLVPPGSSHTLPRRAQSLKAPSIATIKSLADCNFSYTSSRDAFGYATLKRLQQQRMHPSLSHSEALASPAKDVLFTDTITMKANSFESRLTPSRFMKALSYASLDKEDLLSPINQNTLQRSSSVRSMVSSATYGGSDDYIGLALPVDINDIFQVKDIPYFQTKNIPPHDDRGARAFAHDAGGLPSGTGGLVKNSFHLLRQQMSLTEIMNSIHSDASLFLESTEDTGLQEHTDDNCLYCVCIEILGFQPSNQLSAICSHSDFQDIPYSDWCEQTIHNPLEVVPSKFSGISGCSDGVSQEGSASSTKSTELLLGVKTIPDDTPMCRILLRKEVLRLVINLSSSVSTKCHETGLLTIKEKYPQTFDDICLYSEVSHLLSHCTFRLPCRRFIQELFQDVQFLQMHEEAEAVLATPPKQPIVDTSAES

Target	log2 fold change (erlotinib)	log2 fold change [1]	log2 fold change [2]	log2 fold change [3]	log2 fold change [4]	log2 fold change [5]	log2 fold change [6]	log2 fold change [7]	log2 fold change [8]	log2 fold change (IRAK-1-4 Inhibitor I)	log2 fold change (ibrutinib)	log2 fold change [9]	log2 fold change (ralimetinib)	log2 fold change [10]	log2 fold change [11]	log2 fold change (pinometostat)	log2 fold change [12]	log2 fold change [13]	log2 fold change [14]	log2 fold change [15]
RCOR3 isoform 3 (UniProt Q9P2K3)	0.116	0.084	-0.008	0.022	-0.01	-0.011	0.018	-0.003	0.057	0.009	-0.053	-0.188	0.017	-0.048	0.062	-0.038	0.011	-0.035		
RICTOR isoform 3 (UniProt Q6R327)	0.116	0.025	0.36	-0.031			-0.136	0.054	-0.001			0.866 (active)		-0.584			0.07	-0.223	-0.067	-0.084
RNF185 (UniProt Q96GF1)	-0.054	-0.006	0.009	0.136	0.026	0.133	-0.007	0.457	-0.031		0.045	0.087	-0.04	-0.011	-0.003		0.006	0.276		
SDCBP isoform 2 (UniProt O00560)	0.157		0.159		0.009	-0.299		0.249	0.096		0		0.06	-0.444	0.13		-0.29	0.033	0.007	0.008
RPAIN isoform 8 (UniProt Q86UA6)		0.205		-0.03	0.048	0.083	0.009	-0.035	-0.002	-0.022	0.034	-0.124	-0.048		-0.221	0.011		-0.168	0.085	0.048
RAB3D (UniProt O95716)	-0.094	0.036	-0.141	-0.055	0.006	-0.145	-0.058	0.007	0.036		-0.096	-0.02	0.133	0.121	-0.605 (active)		-0.14	-0.104		
RBMY1E (UniProt A6NEQ0)	-0.238		0.06		-0.003	-0.044		-0.072	-0.099	0.019	-0.024		0.131	0.134	0.141	-0.032	0.026	-0.01		
RNF220 isoform 3 (UniProt Q5VTB9)	-0.109	-0.021	0.229	-0.05			-0.055					0.086		0.056						
SDC3 (UniProt O75056)		-0.135		0.05			-0.157	-0.139	0.203			0.089					0.042	-0.036	-0.015	-0.006
RAD50, A0A494C0Y7		-0.029		0.049	-0.077	-0.111	0.048	-0.033	0.143	0.015	0.072	-0.037	-0.085		0.196	0.015		0.051		
RMDN2 isoform 2 (UniProt Q96LZ7)						0.088				0.034			0.095		0.137	0.025	-0.192			
RAPGEF4 (UniProt Q8WZA2)	0.271	-0.636 (active)	0.053	0.19	0.029		-0.014	-0.038	0.18	-0.184	-0.025	-0.022		0.089		-0.096		0.109	0.057	0.065
RUFY3 isoform 3 (UniProt Q7L099)	0.019	0.012	-0.03	-0.028		0.011	0.065	-0.075	-0.07	-0.008		0.023	0.196	-0.098	-0.054	0.035	-0.123	0.044		
SAFB2 (UniProt K7EQU4)					-0.277					-0.129	0.131					-0.051	-0.31		-0.172	-0.042
SLC12A5 (UniProt Q9H2X9)	0.036	0.054	0.034	0.098	-0.021		-0.138	0.038	0.103	-0.024	-0.006	-0.101		0.052		-0.113		0.047	-0.49 (active)	0.14
SH2D1B (UniProt O14796)	-0.294	-0.059	-0.098	0.057		-0.228	-0.406	-0.036	0.028	0.202		-1.57 (active)	0.042	0.095	0.005	0.027	0.106	-0.004	-0.218	-0.052
SCLT1 (UniProt Q96NL6)					-0.002			-0.088	0.051	-0.046	-0.049					0.005	-0.118	0.129		

Target	log2 fold change (erlotinib)	log2 fold change [1]	log2 fold change [2]	log2 fold change [3]	log2 fold change [4]	log2 fold change [5]	log2 fold change [6]	log2 fold change [7]	log2 fold change [8]	log2 fold change (IRAK-1-4 Inhibitor I)	log2 fold change (ibrutinib)	log2 fold change [9]	log2 fold change (ralimetinib)	log2 fold change [10]	log2 fold change [11]	log2 fold change (pinometostat)	log2 fold change [12]	log2 fold change [13]	log2 fold change [14]	log2 fold change [15]
RNF41 (UniProt Q9H4P4)		0.043		-0.074	-0.146		-0.002				-0.104	0.082								
SAP30 (UniProt O75446)	-0.04	0.061	-0.027	0.018			-0.13			0.018		0.085		0.111		0.111	0.041		-0.069	0.151
RPS19 (UniProt M0R2L9)		-0.054		-0.246			0.732	0.522	-0.095			-0.083					0.538	-0.177		
RPS3A (UniProt D6R9B6)		-0.359		0.198			-0.243	0.303	0.034			-0.124						-0.363		
RPS3 (UniProt E9PJN9)						0.203		0.021	-0.151				0.228		0.134			-0.126		
RELA (UniProt Q04206)		0.034	-0.011	-0.007	0.014	-0.002	0.004	-0.022	0.011	-0.011	-0.002	0.022	0.025	-0.018	0.031	0.003	-0.022	-0.054	0.003	0
RPS6KA3 (UniProt P51812)	-0.024	0.08	0.072		0.061	-0.043	-0.345 (active)	-0.085	-0.017	0.03	-0.048	-0.194	-0.359 (active)	-0.076	0.121	0.011	0.01	0.001	0.018	-0.061
RPS6KA5 (UniProt O75582)	0.239		-0.234			-0.091				0.071			-0.11	-0.218	0.069	-0.431			-0.079	-0.042
RALGPS2 (UniProt Q86X27)	-0.43	-0.07	0.037	-0.079	0.111		-0.012	-0.06	0.154	-0.249	0.061	-0.045		0.141		0.397		0.029	-0.321	0.051
RBM26 isoform 3 (UniProt Q5T8P6)		0.22		-0.079			-0.149					-0.528								
S100A10 (UniProt P60903)		0.122		0.194	0.052		-0.096	-0.042	-0.013		0.605	-0.345					-0.06	0.522		
RNF26 (UniProt Q9BY78)					-0.08	-0.073					-0.033		0.095		0.281					
RBM6 (UniProt P78332)		0.019		0.036			-0.1	0.048	0.018	0.146		-0.208				-0.09	-0.19	-0.16		
SIK3 (UniProt H0Y4E8)	-0.074	0.045	0.094	0.074		-0.163	-0.099	0.051	0.15	0.043		-0.425 (active)	0.135	0.186	-0.167	-0.036	0.179	-0.124		
SH3PXD2B (UniProt A1X283)	0	-0.036	-0.153	0.04	-0.012		0.04	-0.034	0.132		-0.115	-0.005		0.075			-0.054	0.027	-0.013	0.035
SEMG2 (UniProt Q02383)		1.75		0.237	-0.042		-0.562 (active)	-0.071	0.06		-0.031	-0.148					-0.031	0.049	0.047	-0.011
SAMD4B (UniProt Q5PRF9)	-0.117		-0.13		0.124	-0.135		0.037	0.045	0.007	-0.024		0.053	0.142	0.04	0.051	0.05	0.039	-0.17	0.133
